Measurements from PubChem BioAssay (Tox21).
Where “and” joins values, the source holds several entries; their conditions need not be identical. Equal entries are not always repeated. Records with an inconclusive call do not appear. A number with no mark means an inactive call. Calls of active or inactive are those of the source. Calls come from the whole dose curve.

assay: Nuclear factor erythroid 2-related factor 2/antioxidant responsive element (Nrf2/ARE) small molecule agonists: luciferase reporter gene qHTS assay in human keratinocytes (AID 1919969); conditions: KeratinoSens HaCaT ARE-luciferase, luminescence, 24 h; series mostly up to 92.4 µM; activity, positive = activation: at the top concentration; note: nearly all actives have a fitted effect of over 35% in size
% is set by controls: 0 for no effect and ±100 for the full control effect; potency is the fitted concentration of half-maximal effect.

| Compound | activity, positive = activation | Potency |
| --- | --- | --- |
| Nc1nc(N)c(N)c(N)n1 | 23.7% |  |
| CCOP(=S)(NC(C)C)Oc1ccccc1C(=O)OC(C)C (stereo not given) | 8.36% |  |
| COC(=O)C(C)N(C(=O)c1ccco1)c1c(C)cccc1C (stereo not given) | -18.2% |  |
| CCCCCCCc1ccc(O)cc1 |  | 24.3 µM (active) |
| CCOP(=O)(OCC)Oc1nc(Cl)c(Cl)cc1Cl | 7.49% |  |
| O=c1ssc(Cl)c1Cl |  | 24.3 µM (active) |
| Nc1ccc(Cl)cc1C(=O)c1ccccc1 | 4.74% |  |
| CCCN(CCC)c1c([N+](=O)[O-])cc(C(F)(F)F)cc1[N+](=O)[O-] |  | 19.3 µM (active) and 61.1 µM (active) |
| CNC(=O)N(C)c1nc2ccccc2s1 | 20.7% |  |
| c1ccc2c(c1)cc1ccc3cccc4ccc2c1c34 | 13% |  |
| CC(C)(O)c1cnn2c(-c3ccc(F)c(-c4c(F)cccc4C#N)c3)cnc2n1 | 18.3% |  |
| CCOc1cc(C(C)(C)C)ccc1C1COC(c2c(F)cccc2F)=N1 (stereo not given) | -12.2% [at 42.5 µM] |  |
| CC(C)(C)C(O)/C(=C\c1ccc(Cl)cc1Cl)n1cncn1 (stereo not given) | -9.9% |  |
| NC1CCC(CC2CCC(N)CC2)CC1 (stereo not given) | -10.8% |  |
| O=[N+]([O-])c1ccc(Oc2ccc(C(F)(F)F)cc2[N+](=O)[O-])cc1 |  | 48.6 µM (active) |
| CCCN(CC1CC1)c1c([N+](=O)[O-])cc(C(F)(F)F)cc1[N+](=O)[O-] |  | 48.6 µM (active) |
| OCC(c1ccc(Cl)cc1)c1ccc(Cl)cc1 | -5.65% |  |
| CC(C)C1CCC(Cc2ccc(Cl)cc2)C1(O)Cn1cncn1 (stereo not given) | -43% |  |
| COC(C)(C)CCC[C@H](C)C/C=C/C(C)=C/C(=O)OC(C)C |  | 61.1 µM (active) |
| CCCSP(=S)(OCC)Oc1ccc(Cl)cc1Cl (stereo not given) |  | 61.1 µM (active) |
